PubChem BioAssay AID880 (National Center for Advancing Translational Sciences (NCATS), 2007)
Hit rate of the full screen: of about 230,000 compounds, about 1,000 (0.43%) were called active. The sample as a whole holds a higher share of actives than the screen did. A number with no mark means an inactive call. The call rests on the fitted dose curve; in most records, active means well fitted inhibition curve with a large enough effect (not every such curve was filed as active); inactive means no such curve, though single readings can be large or run the other way.

Target: Guanine nucleotide-binding protein G(i) subunit alpha-1 (Homo sapiens) (UniProt P63096)
Sequence (P63096 whole entry, looked up): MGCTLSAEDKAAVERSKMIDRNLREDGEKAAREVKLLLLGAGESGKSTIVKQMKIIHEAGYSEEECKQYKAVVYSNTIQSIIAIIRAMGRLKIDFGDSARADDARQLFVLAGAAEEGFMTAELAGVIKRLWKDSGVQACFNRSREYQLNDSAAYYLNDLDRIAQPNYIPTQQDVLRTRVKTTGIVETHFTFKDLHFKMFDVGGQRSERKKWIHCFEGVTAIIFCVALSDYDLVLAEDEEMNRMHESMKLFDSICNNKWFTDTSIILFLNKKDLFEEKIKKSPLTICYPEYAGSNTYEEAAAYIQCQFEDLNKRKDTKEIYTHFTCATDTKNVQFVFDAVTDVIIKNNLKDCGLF
Test: qHTS Assay for Inhibitors of RGS12 GoLoco Motif Activity (Red Fluorophore); further: nearly all actives have a fitted effect of over 30% in size
Details: Gai1:RGS12 GoLoco peptide FP, rhodamine, 10 min; series mostly up to 61.6 µM; activity, negative = inhibition: at the top concentration
On the % scale 0 is the no-effect control and ±100 the full control effect; potency means the concentration at half of the fitted maximal effect.

Structure (SMILES)	activity, negative = inhibition	Potency
C[N+]1(CCNC(=O)/C=N/O)CCCCC1		12.6 µM (active)
CCCCNC(=O)Nc1c(C)cc(SC#N)cc1C	4.69%	
O=C(C1=C[C@H](C2CC2)C[C@H](OCc2ccc(CO)cc2)O1)N1CCN(Cc2ccccc2)CC1	3.38%	
COc1ccc(S(=O)(=O)N2CN(CCc3ccc(OC)c(OC)c3)c3nc4ccccc4nc32)cc1	6.37%	
CC(=O)[C@H](C(c1ccccc1)N1CCOCC1)N1CCOCC1 (stereo partly drawn)	-7.72% [at 14.2 µM]	
COc1cc(/C=N/NC(=S)Nc2cccnc2)cc(OC)c1O	4.13%	
CC(Sc1nc2c([nH]c3ccccc32)c(=O)n1C)c1ccccc1 (stereo not drawn)	-2.16%	
O=c1ccn([C@@H]2O[C@H](COP(=O)(O)OP(=O)(O)OP(=O)(O)O)[C@@H](O)[C@H]2O)c(=O)[nH]1	1.87%	
CCN1/C(=C/c2ccc3ccc(C)cc3[n+]2CC)Sc2ccccc21		0.708 µM (active)
O=c1[nH]c2c(c(=O)n1Cc1ccccc1)CCC2	-1.69%	
O=C(C/C(=N\NC(=O)c1ccccc1Br)C(F)(F)F)c1cccs1	2.99%	
Cc1nc2c(c(=O)n1Cc1ccco1)c1nc3ccccc3nc1n2Cc1ccccc1	25.4%	
COc1ccc(/C=C/C2=CC(C)(C)NC(=S)N2)c(OC)c1	16%	
Cc1ccccc1C1=N/C(=C/c2cccnc2)C(=O)O1	3.85%	
CC(=O)/C(C)=N/O	-21.5%	
CC(C)=CCC[C@]1(C)[C@@H](CC=C(C)C)C[C@@]2(CC=C(C)C)C(=O)[C@]1(C(=O)C(C)C)C(=O)C(CC=C(C)C)=C2O	6.25%	
Cc1ccnc(-n2sc3ccccc3c2=O)n1		14.1 µM (active)
COc1ccc(-c2nc(CS(=O)CC(=O)NCc3ccccn3)c(C)o2)cc1 (stereo not drawn)		14.1 µM (active)
OC[C@H]1O[C@@H](n2cnc3c(NC4CCCC4)ncnc32)[C@H](O)[C@H]1O	9.13%	
COc1cccc(-c2cc(=O)c3cc(NC(=O)c4ccc(C)cc4)ccc3[nH]2)c1	4.14% [at 88.7 µM]	
O=C(c1ccncc1)N1CCN(c2ccc3ccccc3n2)CC1	-3.32%	
Cc1cccc(N2C(=O)SC(SC(=Nc3ccccc3)Nc3ccccc3)C2=O)c1 (stereo not drawn)	-0.129%	
C/C=C(\C)C(=O)OC1C(OC(=O)C2(C)OC2C)c2cc3ccc(=O)oc3cc2OC1(C)C (stereo not drawn)	3.63%	
Cc1nn(-c2cc(Cl)ccc2N)c(=O)c2ccccc12	-13.2%	
Cc1ccccc1NC(=S)Nc1cccc([N+](=O)[O-])c1	3.92%	
O=C(Nc1ccc(N2CCOCC2)cc1)c1ccc(-c2ccccc2[N+](=O)[O-])o1	7.4%	
CC/C=C\C/C=C\C/C=C\C/C=C\C/C=C\C/C=C\CCC(=O)NCCc1ccc(O)c(O)c1	3.48%	

Structure (SMILES)	activity, negative = inhibition	Potency
COc1ccc(-c2c(C)cc3oc(=O)cc(-c4ccccc4)c3c2C)cc1C=O	-5.78% [at 88.7 µM]	
Cc1ccc(CN2CCN(/N=C/c3cccnc3)CC2)c(C)c1	28.4%	
C/C(=N\NC(=S)NC1CCCCC1)c1ccc(C)o1	-0.165%	
O=C1OC(c2ccc(Cl)cc2)=N/C1=C\c1cccnc1	12%	
COc1cccc([C@@H]2Oc3ccc(Br)cc3C(=O)[C@H]2OC(=O)NCCc2ccc(OC)c(OC)c2)c1	4.12%	
CCN1C(=O)c2cccc3c(N)ccc1c23	7.95%	
CC(C)(C)NC(=O)c1ccc(Cn2cc(C(F)(F)F)ccc2=O)cc1	-0.997%	
COC(=O)[C@@H]1CC2=CC(=O)CC[C@]2(C)[C@@]23O[C@@H]2C[C@@]2(C)[C@@H](CC[C@@]24CCC(=O)O4)[C@H]13	0.192%	
N#Cc1ccccc1CN1C(=O)S/C(=C/c2cccn2-c2cccc(C(=O)O)c2)C1=O	66.7%	
CCOC(=O)N1CCN(Cc2nc3ccc([N+](=O)[O-])cc3c(=O)n2-c2cccc(OC)c2)CC1	-0.269%	
O=C(Nc1ccc(O)cc1)c1ccccc1O	0.336%	
COc1ccc(CC(=O)N2N=C(C)CC2(O)C(F)(F)F)cc1 (stereo not drawn)	-1.6%	
CC(N)(C(=O)O)c1ccc(-c2nn[nH]n2)cc1 (stereo not drawn)	3.74%	
O=C(c1ccc(F)cc1)N1CCCC(c2nc(-c3cccs3)no2)C1 (stereo not drawn)	-1.92%	
CN(C)/C(CN1CCCCC1)=C1\N=C(c2ccccc2)OC1=O		inactive
Cc1ccccc1Cn1c2ccccc2c2cnn(CC(=O)NCc3ccco3)c(=O)c21	-6.25%	
COc1ncnc2c1N=C1CC(C)(C)CC(N)=C1S2		25.1 µM (active)
CCc1nnc(NC(=O)c2c(O)c3c([nH]c2=O)CCCC3)s1	-2.64%	
COc1ccc(OCCC(=O)c2ccc(OC)cc2)cc1	3.76%	
C=CCSc1nc(N)cc(=O)[nH]1	-8.03%	
CCn1c(=O)c2cc(C(=O)Nc3cccc(C(C)=O)c3)sc2c2ccccc21	-2.18%	
O=C(/C=C/NCc1ccc(F)cc1)c1ccccc1	-3.93%	
CCN1/C(=C/C(=S)Nc2ccccc2)Sc2ccccc21	31.8%	
CN(C)C(=O)c1coc2nc3ccccc3nc12	7.19%	
CC(=O)N/N=C(\C)c1ccc(Br)cc1Br	2.4%	
COc1ccc(C2C(C#N)=C(N)Oc3cc(N)ccc32)cc1OC (stereo not drawn)	34.9%	
